The record followed here is PubChem BioAssay AID1076 (NMMLSC, 2008).

This experiment is described as follows: LNCaP cell loss by flow event count, confirmation, cytotoxicity control for prostate differentiation activator project, single point (AID 1076).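 Note: counts scatter-gated live cells after medium removal discards detached dead cells.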 The settings on record: flow cytometry event count, 4 d, stronger effect = lower value.

Activity calls are given as the source filed them.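 Rule for the calls: active = cell event count below 40, meaning activity score above 60 where score is 100 minus count; inactive = the rest.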

In the case of `COc1ccc(-c2ccc(-c3nnn(CC(C)=O)n3)cc2)cc1`, the cell event count by setting is: (at 100 µM) 145 (inactive); (event count, at 10 µM) 116.

On to `CC1CCCCN1CCNC(=O)c1cc2c(-c3ccccc3F)nn(C)c2s1` (stereo not drawn), for which the cell event count reads like this: (at 100 µM) 255 (inactive); (event count, at 10 µM) 384.

With `CC(C)N1CCC2(CC1)N=C(c1ccc3c(c1)OCO3)CC(c1cc(Cl)ccc1O)N2` (stereo not drawn), the cell event count (at 100 µM) is 46 (inactive) and the cell event count (event count, at 10 µM) turned out to be 43.5.

In the case of `Cc1ccccc1-c1nc(CN2CCC(C(=O)O)CC2)c(C)o1`, the cell event count was 217 (inactive) (at 100 µM) and 207 (event count, at 10 µM).

As for `Cc1oc(-c2ccc(Cl)cc2)nc1CN1CCCC(C(=O)NCCCN2CCCC2=O)C1` (stereo not drawn), the cell event count reads like this: (at 100 µM) 43 (inactive); (event count, at 10 µM) 258.

As for `CN1CCN(c2cc3c(c4c2[nH]c2ccccc24)C(=O)CC(C)(C)C3)CC1`, the cell event count by setting is: (at 100 µM) 31 (inactive); (event count, at 10 µM) 231.

On to `CCOc1ccccc1NC(=O)CCC(=O)O`, for which the cell event count reads like this: (at 100 µM) 239 (inactive); (event count, at 10 µM) 200.

Turning to `Cc1ccccc1CN1CCN(CC(=O)NCCCN2CCN(c3ccc(F)cc3)CC2)C1=O`, the cell event count (at 100 µM) was 241 (inactive) and the cell event count (event count, at 10 µM) was 195.

As for `Cc1ccccc1-c1nc(CN2CCC(C(=O)NCc3cccnc3)CC2)c(C)o1`, the cell event count is 268 (inactive) (at 100 µM) and 208 (event count, at 10 µM).

In the case of `CCOc1ccc(-n2cc(C(=O)N3CCC(C)CC3)c3cc(OC)c(OC)cc3c2=O)cc1`, the cell event count reads like this: (at 100 µM) 202 (inactive); (event count, at 10 µM) 251.

Consider `CCCS(=O)(=O)N1CCCC(C(=O)NCCCN2CCN(c3ccc(F)cc3)CC2)C1` (stereo not drawn), for which the cell event count by setting is: (at 100 µM) 49 (inactive); (event count, at 10 µM) 47.

For the compound `COc1ccc(/C=N/c2nc3ccccc3n2C)cc1OC`, the cell event count by setting is: (at 100 µM) 90 (inactive); (event count, at 10 µM) 35.5.

As for `Cc1oc(-c2ccc(Cl)cc2)nc1CN1CCC(C(=O)NCCCN2CCCC2=O)CC1`, the cell event count is 51 (inactive) (at 100 µM) and 115 (event count, at 10 µM).

On to `Oc1ccccc1CNc1nc2ccccc2n1CCN1CCCCC1`, for which the cell event count by setting is: (at 100 µM) 44 (inactive); (event count, at 10 µM) 176.
